# Shiga inhibitor: blocks Shiga toxin action in Vero cells; Vero cells, Shiga toxin protein synthesis inhibition reporter; inhibition, % at 38.7 µM; hit rate 9.2% among 290,000; AID 2315; in the data active means inhibition mostly above about 28%, no sharp cut-off; inactive means mostly below about 43%; further: 0% is about no effect
# Pf growth 96h: P. falciparum growth inhibition at 96 hours; P. falciparum luciferase reporter growth, 96 h; Potency, µM (doses to about 28.7 µM), without a hit: top-dose activity change, negative = inhibition, usual class: inhibitors; hit rate 6.9% among 320,000; AID 504834; further: potency means the concentration at half of the fitted maximal effect; on the % scale 0 is the no-effect control and ±100 the full control effect
#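 Cell-based qHTS: luciferase-tagged P. falciparum in erythrocytes (2% hematocrit, 0.05% parasitemia final) incubated with compounds for 96 hours, 37 C, 5% CO2; luciferase detection reagent then added and luminescence measured.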
# HCMV inh: inhibitors of human cytomegalovirus; HFF cells, HCMV-luciferase reporter, 72 h; active compounds read low; activity change, negative = inhibition, % at 57.5 µM; hit rate 4.5% among 410,000; in the data active means activity change below about -60%; inconclusive means no clear call, values can overlap the other calls; inactive means above about -39%; further: on the % scale 0 is the no-effect control and ±100 the full control effect
#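 After 16 h attachment at 37C, HFF cells received test compound and HCMV-luciferase (1 PFU/cell); reporter luminescence read 72 h later, data normalized against buffer-only and known inhibitor Salinomycin.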
# Pf growth 48h: P. falciparum growth inhibition at 48 hours (one generation); P. falciparum luciferase growth in erythrocytes, 48 h; Potency, µM (series often up to 28.7 µM), for the others: top-dose activity change, negative = inhibition, usual class: inhibitors; hit rate 5.9% among 310,000; AID 504832; further: potency means the concentration at half of the fitted maximal effect; on the % scale 0 is the no-effect control and ±100 the full control effect
#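 Growth was read as firefly luciferase luminescence after a 48 h, 37 C, 5% CO2 exposure of compounds to reporter-bearing P. falciparum cultures (0.1% parasitemia, 2% hematocrit final) in Albumax-supplemented RPMI 1640.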
# Cycloheximide cs: counter-screen hit for Shiga toxin inhibitors, cycloheximide | cell reporter, cycloheximide protein synthesis inhibition counterscreen | hit rate 12% among 300,000 | max response, %; in the data active means max response mostly above about 13%, no sharp cut-off; inactive means mostly below about 14%; further: read at 38.3 µM for the half of the compounds with a filed dose; 0% is about no effect
# Starred values were filed as active, the others as inactive; i = inactive; ? = inconclusive; . = no result shown. A selection: hits, their analogues and other compounds. The true share with any hit is near 20%. Unless noted, the call rests on the fitted dose curve; in most records, active means well fitted inhibition curve with a large enough effect; inconclusive means small, poorly fitted or top-dose-only effect, or another doubt; inactive means no such curve, though single readings can be large or run the other way.
SMILES,Shiga inhibitor,Pf growth 96h,HCMV inh,Pf growth 48h,Cycloheximide cs
Cc1c(Cl)cccc1NC(=S)N1CCc2ccccc2C1,5.4,?,-33.8,-6.3%,-1.0
Cn1nc(C(C)(C)C)cc1C(=O)NCc1ccc(N2CCCC2=O)cc1,-4.7,?,-100.1*,-12.0%,-1.3
COc1cc2cc(CNc3ccccc3)c(=O)n(CC(=O)Nc3ccc(C)c(Cl)c3)c2cc1OC,.,.,60.6,.,.
COc1cccc(CNCc2ccc(C(=O)O)cc2)c1OC,-8.1,20.5%,52.9,13.2%,4.9
O=C(Nc1ccc(OC(F)F)c(Cl)c1)c1cccc(OC(F)F)c1,66.6*,-104.4%,.,.,42.8*
Cc1ccc([N+](=O)[O-])cc1NC(=O)c1ccc(C(C)(C)C)cc1,-2.5,?,28.7,?,10.5
Oc1ccc(/C=C/c2ccc3cccc(O)c3n2)cc1Br,67.9*,?,42.9,.,50.3*
Cc1cc(F)ccc1NCc1ccccc1-c1nnc(-c2ccccc2Cl)o1,.,.,17.7,.,.
CC(C)(C)C(=O)C(Cl)C(=O)Nc1ccccc1 (centres undefined),-4.1,8.8%,-13.0,2.0%,-1.4
O=C(NCC1CCCO1)c1c(O)c2c([nH]c1=O)CCCC2 (centres undefined),29.4,?,56.7,88.1%,13.2*
Cc1cc(C)nc(N2CCC(C(=O)Nc3ccc(Oc4ccccc4)cc3)CC2)n1,-1.9,11.7µM*,-17.4,-8.4%,-2.4
Cc1onc(-c2ccccc2Cl)c1C(=O)N1CCN(Cc2ccc3c(c2)OCO3)CC1,-24.2,13.1µM*,11.5,-1.8%,-2.0
Cc1c(CCC(=O)O)c(=O)oc2c(C)c(OCc3cc4c(cc3Cl)OCO4)ccc12,-6.0,11.8%,-18.8,8.0%,-1.6
CC1(C(=O)NCc2ccccc2)CN(S(C)(=O)=O)CC(=O)N1CCCN1CCOCC1 (centres undefined),.,.,151.2,.,.
COc1ccc(C(=O)NCC(=O)NCc2ccc3c(c2)OCO3)cc1[N+](=O)[O-],.,.,-12.7,.,.
CCOc1ccc2oc(=O)cc(CN3CCN(c4ccccc4)CC3)c2c1,.,.,-27.5,.,.
OCCCNc1cc(-c2ccnc(Nc3cccc(Cl)c3)n2)ccn1,36.9*,0.415µM*,-97.4*,0.738µM*,23.3*
COc1ccc(NC(=O)NC2CCCCCCC2)cc1,60.8*,25.7%,38.1,137.3%,44.7*
O=C(COc1cccc(Cl)c1)Nc1ccccc1N1CCCCC1,.,?,-39.1,?,.
CCC(c1nnnn1C1CCCCC1)N1CCN(C(=O)c2ccco2)CC1 (centres undefined),2.9,-1.3%,-24.0,?,-7.7
Cc1ccc(C)c(OCCC(=O)Nc2ccc(S(=O)(=O)N3CCCC3)cc2)c1,.,9.28µM*,-28.6,?,.
Cc1cc(N2CCN(c3ccccn3)CC2)n2cc(-c3ccccc3)nc2n1,7.5,6.57µM*,24.4,13.1µM*,-1.4
Cc1ccc(-c2c(C(=O)N/N=C/c3sccc3C)nnn2-c2nonc2N)cc1,-2.0,0.928µM*,0.0,?,-6.9
COc1cc(C2/C(=C(/O)c3ccc(OCC(C)C)cc3)C(=O)C(=O)N2CCN(C)C)ccc1O (centres undefined),-18.8,11.7µM*,16.1,9.3%,-3.1
O=C1N(c2ccccc2)c2ccccc2C1(O)C(F)(F)F (centres undefined),-10.3,20.4%,156.2,17.8%,-0.7
SMILES,Shiga inhibitor,Pf growth 96h,HCMV inh,Pf growth 48h,Cycloheximide cs
O=C(C1CC(=O)N(c2ccc(Cl)cc2)C1)N1CCCCCC1 (centres undefined),-8.9,46.6%,10.6,3.5%,3.3
O=C(OCc1nc2ccccc2s1)C1CCN(S(=O)(=O)c2cccs2)CC1,97.5*,14.9%,45.2,102.2%,34.9*
CC(=O)Nc1cnc(NC(=O)c2cccc(F)c2)cc1C,55.4*,-12.5%,25.3,400.7%,50.0*
Cn1ncc(C#N)c1NC(=O)c1nn2cccnc2c1Cl,-12.5,4.65µM*,-30.4,5.1%,-3.7
COc1cccc2oc3cc(C#CC4(O)CCCCC4)ccc3c(=O)c12,57.5*,i,66.1,330.2%,34.7*
CO/N=C1\CCCc2c(C(=O)NN)sc(SC)c21,-4.5,4.5%,-66.1*,-11.1%,-1.1
COc1cc(C2CC(=O)c3cnc(N4CCN(Cc5ccccc5)CC4)nc3C2)cc(OC)c1OC (centres undefined),6.3,-13.1%,38.4,9.28µM*,5.8
CCc1nonc1NC(=O)c1oc2cc(C)c(Cl)cc2c1C,9.1,14.8%,-22.2,38.1%,5.8
CCOC(=O)c1c(C)[nH]c(C(=O)COC(=O)c2cnccn2)c1C,.,?,-2.6,?,.
O=[N+]([O-])c1ccc(NCCc2ccccc2)c(Br)c1,35.0,4.1%,36.4,.,11.1
COc1ccc(-c2nc3scc(CCNS(=O)(=O)c4ccc5c(c4)OCCO5)n3n2)cc1OC,.,.,-9.6,.,.
CCN(CC)C(=O)Cn1cc(SCC(=O)NC2CCCC2)c2ccccc21,-3.9,?,?,-7.7%,-2.5
